Results from the supplement of paper PMC10849652.
Of roughly 8,800 targets only a part is listed; those with a hit were picked by preference. About 0.5% of all pairs of compound and target were hits.

Compound: O=C(O)c1ccc2c(c1)nc(Nc1cccc(Cl)c1)c1ccncc12 [silmitasertib]
Assay: log2 fold change, soluble protein after heating vs DMSO (PISA); higher = thermal stabilisation; K562 lysate, 10 uM; active = over 0.2 and 3.5 SD of the protein, either way, in both replicates (recomputed)
Outline: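 Thermal stability, expressed as log-two fold change relative to solvent controls, is given from duplicates. Crude K562 extract in PBS pH 7.4 with 1 mM MgCl2, at 1 mg/mL protein, was treated with 10 μM compound for 30 min and heated in aliquots for 3 min across 48°C-58°C. After pooling, adjustment to 0.5% NP-40 at 4°C and centrifugation at 21,000xg for 90 min, supernatant protein was measured by TMTpro 16plex LC-MS/MS with channel sums equalised.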

UniProt Q96LJ8, sequence (Q96LJ8 whole entry, looked up): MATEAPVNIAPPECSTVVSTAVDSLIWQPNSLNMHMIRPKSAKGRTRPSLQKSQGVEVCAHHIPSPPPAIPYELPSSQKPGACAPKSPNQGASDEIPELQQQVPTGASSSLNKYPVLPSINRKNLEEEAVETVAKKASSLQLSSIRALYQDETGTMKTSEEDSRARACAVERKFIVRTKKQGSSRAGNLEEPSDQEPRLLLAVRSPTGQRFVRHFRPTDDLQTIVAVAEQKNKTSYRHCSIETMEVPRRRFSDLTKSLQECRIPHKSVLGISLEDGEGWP
UniProt O60704, sequence (O60704 whole entry, looked up): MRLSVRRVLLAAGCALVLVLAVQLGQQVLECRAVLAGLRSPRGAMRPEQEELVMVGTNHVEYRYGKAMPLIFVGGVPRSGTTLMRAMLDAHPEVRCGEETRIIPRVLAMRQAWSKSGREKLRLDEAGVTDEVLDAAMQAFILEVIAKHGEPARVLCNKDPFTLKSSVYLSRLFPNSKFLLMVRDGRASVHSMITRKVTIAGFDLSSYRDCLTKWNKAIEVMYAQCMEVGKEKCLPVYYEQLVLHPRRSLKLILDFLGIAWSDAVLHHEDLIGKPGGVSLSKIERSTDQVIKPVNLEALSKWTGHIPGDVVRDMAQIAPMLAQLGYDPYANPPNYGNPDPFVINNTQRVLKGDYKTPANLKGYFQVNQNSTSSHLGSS
UniProt Q9BZV1, sequence (Q9BZV1 whole entry, looked up): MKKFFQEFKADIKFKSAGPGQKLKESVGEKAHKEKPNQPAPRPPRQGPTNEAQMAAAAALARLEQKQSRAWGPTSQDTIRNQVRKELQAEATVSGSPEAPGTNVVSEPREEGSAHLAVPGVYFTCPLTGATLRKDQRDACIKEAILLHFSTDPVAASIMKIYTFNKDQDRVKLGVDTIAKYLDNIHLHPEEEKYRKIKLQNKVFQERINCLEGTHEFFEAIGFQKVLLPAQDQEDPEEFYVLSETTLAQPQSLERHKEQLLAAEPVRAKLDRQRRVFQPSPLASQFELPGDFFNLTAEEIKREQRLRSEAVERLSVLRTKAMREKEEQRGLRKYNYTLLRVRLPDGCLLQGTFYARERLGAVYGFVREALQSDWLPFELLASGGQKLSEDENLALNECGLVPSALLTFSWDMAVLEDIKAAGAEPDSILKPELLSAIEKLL
UniProt Q9UKI8, sequence (Q9UKI8 whole entry, looked up): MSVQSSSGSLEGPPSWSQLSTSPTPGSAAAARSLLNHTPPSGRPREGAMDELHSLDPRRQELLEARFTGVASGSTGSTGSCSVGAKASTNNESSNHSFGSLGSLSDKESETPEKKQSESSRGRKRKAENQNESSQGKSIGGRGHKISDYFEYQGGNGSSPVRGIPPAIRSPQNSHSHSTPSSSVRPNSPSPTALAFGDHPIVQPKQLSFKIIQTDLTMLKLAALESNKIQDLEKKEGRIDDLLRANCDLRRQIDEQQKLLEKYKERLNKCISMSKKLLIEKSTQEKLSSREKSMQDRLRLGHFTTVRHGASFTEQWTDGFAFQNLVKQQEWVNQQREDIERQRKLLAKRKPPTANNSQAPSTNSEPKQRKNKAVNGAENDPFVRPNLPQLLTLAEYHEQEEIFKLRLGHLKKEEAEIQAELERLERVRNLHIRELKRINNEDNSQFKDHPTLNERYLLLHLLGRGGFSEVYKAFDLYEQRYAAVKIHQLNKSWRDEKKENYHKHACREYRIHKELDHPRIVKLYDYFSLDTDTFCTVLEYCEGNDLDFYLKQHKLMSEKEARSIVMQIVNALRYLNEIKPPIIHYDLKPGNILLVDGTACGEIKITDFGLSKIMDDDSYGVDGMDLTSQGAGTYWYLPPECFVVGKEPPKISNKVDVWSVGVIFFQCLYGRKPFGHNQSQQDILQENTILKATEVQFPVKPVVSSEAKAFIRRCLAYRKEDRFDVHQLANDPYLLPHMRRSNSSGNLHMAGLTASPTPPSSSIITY
UniProt Q13509, sequence (Q13509 whole entry, looked up): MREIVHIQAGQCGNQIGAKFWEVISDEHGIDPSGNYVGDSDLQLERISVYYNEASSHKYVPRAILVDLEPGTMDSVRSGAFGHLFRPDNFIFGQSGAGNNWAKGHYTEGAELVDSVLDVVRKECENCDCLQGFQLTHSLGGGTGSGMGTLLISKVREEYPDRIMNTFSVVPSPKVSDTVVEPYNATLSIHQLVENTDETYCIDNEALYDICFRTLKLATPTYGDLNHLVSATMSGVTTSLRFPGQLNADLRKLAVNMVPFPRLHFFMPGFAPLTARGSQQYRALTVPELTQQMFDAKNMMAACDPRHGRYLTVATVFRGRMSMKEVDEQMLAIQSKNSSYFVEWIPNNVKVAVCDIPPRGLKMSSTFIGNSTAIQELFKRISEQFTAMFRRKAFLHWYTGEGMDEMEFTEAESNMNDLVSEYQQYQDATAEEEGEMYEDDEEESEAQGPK
UniProt O95271, sequence (O95271 whole entry, looked up): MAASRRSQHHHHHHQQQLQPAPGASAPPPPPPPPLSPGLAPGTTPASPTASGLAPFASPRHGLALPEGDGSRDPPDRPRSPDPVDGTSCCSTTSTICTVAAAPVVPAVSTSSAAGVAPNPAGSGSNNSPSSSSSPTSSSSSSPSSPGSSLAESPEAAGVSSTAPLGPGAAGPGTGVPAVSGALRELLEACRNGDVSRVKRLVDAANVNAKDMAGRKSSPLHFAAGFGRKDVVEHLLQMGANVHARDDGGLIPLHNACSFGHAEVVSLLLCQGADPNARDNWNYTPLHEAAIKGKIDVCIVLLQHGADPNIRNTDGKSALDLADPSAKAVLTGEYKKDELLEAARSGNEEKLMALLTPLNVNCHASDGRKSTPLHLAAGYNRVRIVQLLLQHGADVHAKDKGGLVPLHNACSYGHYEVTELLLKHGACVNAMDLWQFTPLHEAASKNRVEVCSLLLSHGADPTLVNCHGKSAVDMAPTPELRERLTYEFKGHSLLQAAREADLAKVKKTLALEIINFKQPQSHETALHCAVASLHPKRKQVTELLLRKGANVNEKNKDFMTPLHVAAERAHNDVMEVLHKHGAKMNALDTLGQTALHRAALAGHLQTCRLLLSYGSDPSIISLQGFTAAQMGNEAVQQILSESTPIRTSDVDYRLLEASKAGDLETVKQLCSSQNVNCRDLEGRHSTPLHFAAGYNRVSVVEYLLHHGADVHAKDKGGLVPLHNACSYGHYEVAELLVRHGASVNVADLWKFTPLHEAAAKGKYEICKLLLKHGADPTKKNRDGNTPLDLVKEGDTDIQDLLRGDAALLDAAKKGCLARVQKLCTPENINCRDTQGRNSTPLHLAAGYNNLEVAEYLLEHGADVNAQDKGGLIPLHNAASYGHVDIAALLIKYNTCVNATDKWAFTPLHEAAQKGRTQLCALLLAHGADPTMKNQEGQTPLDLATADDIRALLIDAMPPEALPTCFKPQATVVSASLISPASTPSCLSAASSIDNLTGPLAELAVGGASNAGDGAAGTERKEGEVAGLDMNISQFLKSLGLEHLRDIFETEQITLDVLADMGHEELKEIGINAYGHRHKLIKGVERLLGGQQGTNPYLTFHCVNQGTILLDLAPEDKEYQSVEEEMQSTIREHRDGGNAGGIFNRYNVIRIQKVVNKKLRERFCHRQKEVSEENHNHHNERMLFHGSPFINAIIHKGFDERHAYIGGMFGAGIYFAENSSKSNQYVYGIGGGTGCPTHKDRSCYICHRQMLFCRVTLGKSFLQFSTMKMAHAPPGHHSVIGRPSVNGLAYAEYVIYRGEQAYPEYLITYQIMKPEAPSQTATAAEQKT
UniProt Q01664, sequence (Q01664 whole entry, looked up): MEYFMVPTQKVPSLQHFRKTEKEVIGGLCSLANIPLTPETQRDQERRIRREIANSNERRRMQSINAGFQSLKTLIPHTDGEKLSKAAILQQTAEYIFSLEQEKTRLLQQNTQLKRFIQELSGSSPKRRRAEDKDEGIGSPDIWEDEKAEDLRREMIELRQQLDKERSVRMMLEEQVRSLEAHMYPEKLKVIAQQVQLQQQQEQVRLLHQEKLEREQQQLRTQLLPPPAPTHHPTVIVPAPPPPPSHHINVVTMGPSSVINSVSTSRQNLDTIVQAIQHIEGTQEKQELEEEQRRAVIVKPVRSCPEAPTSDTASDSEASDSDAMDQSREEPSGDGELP
UniProt P67936, sequence (P67936 whole entry, looked up): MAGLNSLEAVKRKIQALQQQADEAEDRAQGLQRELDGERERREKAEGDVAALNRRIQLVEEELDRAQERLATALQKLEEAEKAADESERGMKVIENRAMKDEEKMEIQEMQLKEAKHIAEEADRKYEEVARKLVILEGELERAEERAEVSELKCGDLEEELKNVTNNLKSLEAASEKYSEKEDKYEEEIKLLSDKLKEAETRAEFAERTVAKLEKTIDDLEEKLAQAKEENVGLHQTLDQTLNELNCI
UniProt Q13769, sequence (Q13769 whole entry, looked up): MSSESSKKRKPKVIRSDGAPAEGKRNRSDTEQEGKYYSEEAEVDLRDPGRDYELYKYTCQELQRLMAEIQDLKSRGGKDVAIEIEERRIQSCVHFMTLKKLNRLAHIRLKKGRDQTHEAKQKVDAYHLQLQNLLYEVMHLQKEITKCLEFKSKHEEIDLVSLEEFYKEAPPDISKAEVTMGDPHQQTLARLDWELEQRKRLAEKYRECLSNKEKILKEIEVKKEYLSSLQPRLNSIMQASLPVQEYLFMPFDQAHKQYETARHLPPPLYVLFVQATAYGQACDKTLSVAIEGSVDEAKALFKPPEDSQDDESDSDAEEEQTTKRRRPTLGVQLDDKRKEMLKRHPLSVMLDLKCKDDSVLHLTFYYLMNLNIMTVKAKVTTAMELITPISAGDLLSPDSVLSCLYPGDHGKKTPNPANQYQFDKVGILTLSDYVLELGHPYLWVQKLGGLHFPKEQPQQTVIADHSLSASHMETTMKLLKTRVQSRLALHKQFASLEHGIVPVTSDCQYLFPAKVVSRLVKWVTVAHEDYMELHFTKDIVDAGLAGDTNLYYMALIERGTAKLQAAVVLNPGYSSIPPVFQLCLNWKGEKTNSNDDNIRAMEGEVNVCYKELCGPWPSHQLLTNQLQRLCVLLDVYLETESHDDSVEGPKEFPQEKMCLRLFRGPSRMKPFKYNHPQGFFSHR

log2 fold change, inactive:
TLK2 isoform 2 (UniProt Q86UE8) 0.057, UBXN10 (UniProt Q96LJ8) -0.005, TTK (UniProt P33981) 0.004, TUBB3 (UniProt Q13509) 0.04, TRAF2 isoform 2 (UniProt Q12933) 0.024, TNIK (UniProt C9J338) -0.023, TUBGCP3 (UniProt Q96CW5) -0.014, TPST2 (UniProt O60704) -0.03, TRIP12 isoform 2 (UniProt Q14669) 0.03, TNKS (UniProt O95271) 0.06, TUBA3C (UniProt P0DPH7) 0.017, TMEM161B (UniProt Q8NDZ6) 0, TMEM70 (UniProt Q9BUB7) 0.017, THOC5 (UniProt Q13769) 0.011, TPM4 isoform 2 (UniProt P67936) -0.016, TOR3A (UniProt Q9H497) -0.002, TFAP4 (UniProt Q01664) -0.196, UBXN6 (UniProt Q9BZV1) 0.018, TRA2A (UniProt Q13595) -0.151, TRIM25 (UniProt Q14258) -0.046, UCHL5 isoform 3 (UniProt Q9Y5K5) 0, TLK1 isoform 2 (UniProt Q9UKI8) 0.117, TIMM44 (UniProt O43615) 0.015
